Data taken from PubChem BioAssay (NCI).
This is part of a sample that, as a whole, favours compounds with a hit. Of some 79,000 tested, about 15% had one in any assay. Calls of active or inactive are those of the source. Cut-off read from the data, not from the text of the source: active = growth inhibition above about 70%; inactive = the rest.

Legend:
[1] = NCI Yeast Anticancer Drug Screen. Data for the rad52 strain (AID 147);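 note: 0% = growth of vehicle-treated control cultures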; settings: S. cerevisiae rad52 mutant growth inhibition, stronger effect = higher value
Procedure, shortened: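 DNA repair-defective yeast; compound exposure; growth scored against vehicle controls.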

[2] = NCI Yeast Anticancer Drug Screen. Data for the wt1 strain (AID 149);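 note: 0% = growth of vehicle-treated wt1 cultures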; settings: S. cerevisiae wt1 strain (SPY 50644) growth inhibition, stronger effect = higher value
Procedure, shortened: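 Each compound is tested on wt1 yeast and the loss of growth versus vehicle gives the inhibition value.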

[3] = NCI Yeast Anticancer Drug Screen. Data for the rad50EPP+ strain (AID 151);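 note: 0% = growth of vehicle-treated control cultures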; settings: S. cerevisiae rad50 mutant strain, stronger effect = higher value
Procedure, shortened: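 rad50EPP+ yeast treated with test compounds. Readout: growth vs vehicle control.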

[4] = NCI Yeast Anticancer Drug Screen. Data for the mgt1 strain (AID 153); settings: S. cerevisiae mgt1 mutant growth inhibition, stronger effect = higher value
Procedure, shortened: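 Growth inhibition relative to vehicle controls was scored for the mgt1 yeast strain after compound exposure.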

[5] = NCI Yeast Anticancer Drug Screen. Data for the rad50 strain (AID 155);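 note: 0% = growth of vehicle-only cultures of the same strain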; settings: S. cerevisiae rad50 strain growth inhibition, stronger effect = higher value
Procedure, shortened: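 Vehicle-treated cultures provide the reference for the growth inhibition reported for compound-exposed, repair-deficient yeast.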

[6] = NCI Yeast Anticancer Drug Screen. Data for the mec2-1 strain (AID 157); settings: S. cerevisiae mec2-1 strain, stronger effect = higher value
Procedure, shortened: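 Growth inhibition is read against vehicle-treated controls after compound exposure of the mec2-1 yeast strain, which is defective in DNA damage repair or cell cycle control.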

[7] = NCI Yeast Anticancer Drug Screen. Data for the sgs1 mgt1 strain (AID 161);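 note: 0% = growth of cultures given vehicle only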; settings: S. cerevisiae sgs1 mgt1 strain, stronger effect = higher value
Procedure, shortened: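 This yeast growth screen uses a strain with defined DNA-repair lesions; compound-treated growth is compared with vehicle-treated growth.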

[8] = NCI Yeast Anticancer Drug Screen. Data for the CLN2oe strain (AID 163);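 note: 0% = growth of vehicle-only control cultures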; settings: S. cerevisiae CLN2oe strain, stronger effect = higher value
Procedure, shortened: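 Compound-treated yeast; growth vs vehicle ctrl = % inhibition. Genetically altered strain (cell-cycle control).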

[9] = NCI Yeast Anticancer Drug Screen. Data for the cln2 rad14 strain (AID 165);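 note: 0% = growth equal to vehicle treated cultures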; settings: S. cerevisiae cln2 rad14 strain, stronger effect = higher value
Procedure, shortened: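 Growth inhibition, relative to vehicle-treated controls, is the read-out. The test organism is a yeast strain with defined genetic alterations, cln2 rad14.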

[10] = NCI Yeast Anticancer Drug Screen. Data for the bub3 strain (AID 167); settings: S. cerevisiae bub3 mutant strain, stronger effect = higher value
Procedure, shortened: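 Mutant yeast screening strain plus compound; vehicle-treated cultures serve as the 0% inhibition reference.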

[11] = NCI Yeast Anticancer Drug Screen. Data for the wt2 strain (AID 169); settings: S. cerevisiae wt2 strain growth inhibition, stronger effect = higher value
Procedure, shortened: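 Compound exposure of yeast; growth compared with vehicle controls; inhibition reported.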

[12] = NCI Yeast Anticancer Drug Screen. Data for the mlh1 strain (AID 171);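 note: 0% = growth of vehicle-treated control cultures of the same strain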; settings: S. cerevisiae mlh1 strain growth inhibition, stronger effect = higher value
Procedure, shortened: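 Compounds are applied to a genetically altered yeast strain, and its growth is compared with that of vehicle-treated cultures to give percent inhibition.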

[13] = NCI Yeast Anticancer Drug Screen. Data for the sgs1 strain (AID 173);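 note: 0% = growth of vehicle-only control cultures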; settings: S. cerevisiae sgs1 mutant, stronger effect = higher value
Procedure, shortened: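 Compounds applied to genetically altered yeast; growth compared with vehicle-treated cultures to give % inhibition.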

[14] = NCI Yeast Anticancer Drug Screen. Data for the mlh1 rad18 strain (AID 175); settings: S. cerevisiae mlh1 rad18 strain growth inhibition, stronger effect = higher value
Procedure, shortened: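 Cells of a genetically altered yeast strain, deficient in DNA damage repair, were treated with compound. Their growth was then compared with that of vehicle-treated cultures to give inhibition.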

[15] = NCI Yeast Anticancer Drug Screen. Data for the rad18 strain (AID 177); settings: S. cerevisiae rad18 mutant growth inhibition, stronger effect = higher value
Procedure, shortened: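 Compounds are applied to a repair-deficient yeast strain, and growth is compared with that of vehicle-treated cultures to give percent inhibition.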

[16] = NCI Yeast Anticancer Drug Screen. Data for the rad14 strain (AID 159);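 note: 0% = growth of vehicle-treated control cultures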; settings: S. cerevisiae rad14 strain growth inhibition, stronger effect = higher value
Procedure, shortened: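 Inhibition of growth is reported for a repair-deficient yeast mutant following compound treatment, calculated relative to cultures that received vehicle.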

[17] = at 5.0 µM (retest, dose inferred, filed as 0.5)
[18] = at 50.0 µM (retest, dose inferred, filed as 5.0)

Measured: growth inhibition

CCCCCCCCC/C=C/C=C/C(=O)NCC(=O)NC1C(O)C(O)C(Nc2ncnc3nc[nH]c23)OC1C(O)CO (stereo unspecified)
inactive: [1]; at 1.2 µM -19% | [1]; at 3.7 µM 11% | [1]; at 11.0 µM 10% | [1]; at 33.0 µM 69% | [1]; at 100.0 µM 67% | [2]; at 1.2 µM -41% | [2]; at 3.7 µM -23% | [2]; at 11.0 µM -27% | [2]; at 33.0 µM 33% | [2]; at 100.0 µM 20% | [3]; at 1.2 µM -19% | [3]; at 3.7 µM -17% | [3]; at 11.0 µM -15% | [3]; at 33.0 µM -36% | [3]; at 100.0 µM -48% | [4]; at 1.2 µM -33% | [4]; at 3.7 µM -22% | [4]; at 11.0 µM -14% | [4]; at 33.0 µM 43% | [4]; at 100.0 µM 39% | [5]; at 1.2 µM -53% | [5]; at 3.7 µM -47% | [5]; [17] 47% | [5]; at 11.0 µM -52% | [5]; at 33.0 µM -75% | [5]; at 50.0 µM 16.9% | [5]; at 100.0 µM -24% | [6]; at 1.2 µM -61% | [6]; at 3.7 µM -30% | [6]; [17] 9% | [6]; at 11.0 µM 14% | [6]; at 33.0 µM -11% | [6]; [18] 43% | [6]; at 50.0 µM 6.95% | [6]; at 100.0 µM -27% | [7]; [17] 2% | [7]; [18] -55% | [7]; at 50.0 µM 69.2% | [8]; at 1.2 µM 4% | [8]; at 3.7 µM 8% | [8]; at 11.0 µM 11% | [8]; at 33.0 µM 18% | [8]; at 100.0 µM -11% | [9]; [17] -1% | [9]; [18] -13% | [9]; at 50.0 µM 10.8% | [10]; at 1.2 µM -64% | [10]; at 3.7 µM -38% | [10]; [17] 5% | [10]; at 11.0 µM -58% | [10]; at 33.0 µM 5% | [10]; [18] -16% | [10]; at 50.0 µM 24.9% | [10]; at 100.0 µM 3% | [11]; at 1.2 µM 7% | [11]; at 3.7 µM 24% | [11]; at 11.0 µM 53% | [11]; at 33.0 µM 61% | [11]; at 100.0 µM 56% | [12]; at 1.2 µM -44% | [12]; at 3.7 µM -38% | [12]; at 11.0 µM -50% | [12]; at 33.0 µM 18% | [12]; at 100.0 µM -29% | [13]; at 1.2 µM -21% | [13]; at 3.7 µM 8% | [13]; at 11.0 µM 14% | [13]; at 33.0 µM 65% | [13]; at 100.0 µM 59% | [14]; [17] 20% | [14]; [18] 41% | [14]; at 50.0 µM 49.4% | [15]; at 1.2 µM -7% | [15]; at 3.7 µM 7% | [15]; at 11.0 µM 21% | [15]; at 33.0 µM 53% | [15]; at 100.0 µM 48%
active: [5]; [18] 83%

CC(C)C1=CC2=C[C@H](O)[C@H]3C(C)(C)CCC[C@]3(C)C2=C(O)C1=O
inactive: [1]; at 1.2 µM 7% | [1]; at 3.7 µM 38% | [2]; at 1.2 µM -3% | [2]; at 3.7 µM 13% | [3]; at 1.2 µM 0% | [3]; at 3.7 µM 19% | [3]; at 11.0 µM 69% | [5]; at 1.2 µM -6% | [5]; at 3.7 µM 13% | [5]; [17] 29% | [6]; at 1.2 µM -3% | [6]; at 3.7 µM -1% | [6]; [17] 54% | [16]; at 1.2 µM 6% | [16]; at 3.7 µM 23% | [7]; [17] 68% | [8]; at 1.2 µM -4% | [8]; at 3.7 µM 4% | [9]; [17] 8% | [10]; at 1.2 µM 2% | [10]; at 3.7 µM 9% | [10]; [17] 41% | [11]; at 1.2 µM 15% | [11]; at 3.7 µM 57% | [12]; at 1.2 µM -13% | [12]; at 3.7 µM 23% | [13]; at 1.2 µM 8% | [13]; at 3.7 µM 15% | [14]; [17] 62% | [15]; at 1.2 µM -6% | [15]; at 3.7 µM 27%
active: [1]; at 11.0 µM 99% | [1]; at 33.0 µM 99% | [1]; at 100.0 µM 94% | [2]; at 11.0 µM 99% | [2]; at 33.0 µM 99% | [2]; at 100.0 µM 94% | [3]; at 33.0 µM 97% | [3]; at 100.0 µM 94% | [5]; at 11.0 µM 98% | [5]; at 33.0 µM 98% | [5]; [18] 98% | [5]; at 50.0 µM 92.8% | [5]; at 100.0 µM 93% | [6]; at 11.0 µM 95% | [6]; at 33.0 µM 99% | [6]; [18] 99% | [6]; at 50.0 µM 93.5% | [6]; at 100.0 µM 96% | [16]; at 11.0 µM 100% | [16]; at 33.0 µM 99% | [16]; at 100.0 µM 95% | [7]; [18] 98% | [7]; at 50.0 µM 93.3% | [8]; at 11.0 µM 76% | [8]; at 33.0 µM 99% | [8]; at 100.0 µM 95% | [9]; [18] 98% | [9]; at 50.0 µM 91.5% | [10]; at 11.0 µM 79% | [10]; at 33.0 µM 99% | [10]; [18] 98% | [10]; at 50.0 µM 92.3% | [10]; at 100.0 µM 96% | [11]; at 11.0 µM 99% | [11]; at 33.0 µM 98% | [11]; at 100.0 µM 96% | [12]; at 11.0 µM 99% | [12]; at 33.0 µM 99% | [12]; at 100.0 µM 94% | [13]; at 11.0 µM 99% | [13]; at 33.0 µM 98% | [13]; at 100.0 µM 95% | [14]; [18] 98% | [14]; at 50.0 µM 92.3% | [15]; at 11.0 µM 99% | [15]; at 33.0 µM 99% | [15]; at 100.0 µM 92%
